This note sets out measurements from PubChem BioAssay (Tox21).

Inconclusive results are not listed. Entries that show only a call come without a potency. A number with no mark means an inactive call. Active and inactive are the calls of the source. Unless noted, the call rests on the fitted dose curve.

Sequence of 5-hydroxytryptamine receptor 2A (Homo sapiens) (P28223 whole entry, looked up): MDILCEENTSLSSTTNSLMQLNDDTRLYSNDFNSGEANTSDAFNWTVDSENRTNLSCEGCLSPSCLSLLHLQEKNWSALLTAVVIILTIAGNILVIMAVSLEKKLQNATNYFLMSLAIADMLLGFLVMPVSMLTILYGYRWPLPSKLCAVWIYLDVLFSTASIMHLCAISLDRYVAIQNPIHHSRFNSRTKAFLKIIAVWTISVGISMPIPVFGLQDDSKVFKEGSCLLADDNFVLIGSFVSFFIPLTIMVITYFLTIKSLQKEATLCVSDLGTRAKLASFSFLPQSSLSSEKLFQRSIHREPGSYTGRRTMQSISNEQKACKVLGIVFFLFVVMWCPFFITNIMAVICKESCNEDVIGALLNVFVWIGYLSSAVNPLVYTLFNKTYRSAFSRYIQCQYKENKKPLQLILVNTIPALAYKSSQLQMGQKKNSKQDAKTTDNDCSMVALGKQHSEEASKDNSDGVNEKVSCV

System in the first assay: not listed separately
As to the kind of experiment: p53 small molecule agonists, cell-based qHTS assay: qHTS cell viability counter screen (AID 1963581). Further: nearly all actives have a fitted effect of over 45% in size. The conditions noted are these: p53RE-bla HCT-116 viability, ATP luminescence, 16 h; series mostly up to 66 µM. The method in brief: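 In the same plates used for the p53 bla reporter, HCT-116 cells given compounds for 16 h at 37 C received CellTiter-Glo; luminescence was recorded 30 min later at room temperature.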
As for `Cn1cc(S(C)=O)c(=O)c2ccc(F)cc21` (configuration not stated), the Potency entry is “inactive”.
For the compound `O=Cc1ccc(C(=O)O)cc1`, the Potency entry was “inactive”.
Take `CC(C)=CCC[C@H](C)CC=O`: the Potency result was “inactive”.
With `CCC(=O)OCc1ccccc1`, the Potency entry is “inactive”.
`CCCCCC(=O)O[C@]1(C(C)=O)CC[C@H]2[C@@H]3CCC4=CC(=O)CC[C@]4(C)[C@H]3CC[C@@]21C`: the Potency result was “inactive”.
The same measure, in the same setting: next, `BrC1CCC(Br)C(Br)CCC(Br)C(Br)CCC1Br` (configuration not stated): “inactive”; `O=[N+]([O-])c1ccc2c(c1)Cc1ccccc1-2`: “inactive”.
Same read-out and setting: for `CCC1COC(=O)O1` (configuration not stated) the value was “inactive”.
Regarding `C=C(C)C(=O)OCCCCCCOC(=O)C(=C)C`, the Potency result was “inactive”.
Regarding `O=[N+]([O-])c1ccccc1Nc1ccccc1`, the Potency entry was “inactive”.
Turning to `CCN1CCCC(OC(=O)C(c2ccccc2)c2ccccc2)C1` (configuration not stated), the Potency result was “inactive”.
The same measure, in the same setting: for `O=C(O[C@@H](C(=O)O)[C@@H](OC(=O)c1ccccc1)C(=O)O)c1ccccc1` the value was “inactive”.
Same read-out and setting: for `CN(C)CCCNCCCN(C)C` the value was “inactive”.
Same read-out and setting: for `CCC(=O)OC(C)c1ccccc1` (configuration not stated) the value was “inactive”; for `CC(C)CC(C)(N)C#N` (configuration not stated), “inactive”.
With `Cc1cc(C)cc(O)c1`, the Potency result is “inactive”.
As to `C=C(C)[C@@H]1CCC2=CC(=O)C[C@@H](C)[C@]2(C)C1`, the Potency result is “inactive”.
Same read-out and setting: next, `O=c1[nH]c(=O)c2ccccc2o1`: “inactive”; `COCCOCCOCCOCCO`: “inactive”; `CCCCCCCCCCCCCCC(=O)NC(CO)CCCCCCCCCCCCCC` (configuration not stated): “inactive”.
The same measure, in the same setting: for `C[C@@H]1CCC[C@H](C)N1CCCC(O)(c1ccccc1)c1ccccn1` (some centres not stated) the value was “inactive”; for `CCCCCCCCCC(C)=O`, “inactive”.
On the same count and under the same terms, for `CN(C)c1ccc(C(=N)c2ccc(N(C)C)cc2)cc1` the value was “inactive”; for `CCCCCCCCCC/C=C/C#N`, “inactive”.
With `CNC(=O)Nc1ccc(Cl)c(Cl)c1`, the Potency entry is “inactive”.
The same measure, in the same setting: next, `[Cl][Eu]([Cl])[Cl]`: “inactive”; `c1cnc2cc3c(cc2n1)C1CNCC3C1`: “inactive”.
`Nc1c(NC/C=C\COc2cc(CN3CCCCC3)ccn2)c(=O)c1=O`: the activity change, negative = cytotoxicity is -0.902% [at 13.5 µM].
As to `FC(F)(F)C(Cl)(Cl)Cl`, the Potency result is “inactive”.
Still for that read-out and setting: for `CCc1ccc(C=O)cc1` the value was “inactive”; for `CO[C@H]1C=CO[C@@]2(C)Oc3c(C)c(O)c4c(O)c(c(/C=N/N5CCN(C)CC5)c(O)c4c3C2=O)NC(=O)/C(C)=C\C=C[C@H](C)[C@H](O)[C@@H](C)[C@@H](O)[C@@H](C)[C@H](OC(C)=O)[C@@H]1C`, “inactive”; for `O=C(O)Cc1ccc(CCNS(=O)(=O)c2ccc(Cl)cc2)cc1`, “inactive”.
The same measure, in the same setting: next, `Cc1cc(C)c(C(=O)O)c(C)c1`: “inactive”.

System in a further assay: not listed separately
Kind of assay: p53 small molecule agonists, cell-based qHTS assay (AID 1963582; active means well fitted activation curve with a large enough effect in the signal ratio in the repeat runs, not every such curve was filed as active; the % refers to the signal ratio). Conditions: HCT-116 p53RE-bla reporter, beta-lactamase FRET ratio, 16 h; series mostly up to 66 µM. The method in brief: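 Compounds are pin-transferred in DMSO onto p53RE-bla cells and incubated 16 h at 37 C. The B/G FRET beta-lactamase substrate is then applied for 2 h at RT and fluorescence recorded.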
For orientation: Quantitative high-throughput screening tests each substance at several concentrations.
`COC(=O)c1c(Cl)c(Cl)c(C(=O)OC)c(Cl)c1Cl`: the Potency entry is “inactive”.
With `c1ccc2cc3c4ccccc4c4ccccc4c3cc2c1`, the Potency result was “inactive”.
Consider `Cn1cc(S(C)=O)c(=O)c2ccc(F)cc21` (configuration not stated), for which the Potency result is “inactive”.
For the compound `O=Cc1ccc(C(=O)O)cc1`, the Potency result was “inactive”.
Regarding `CC(C)=CCC[C@H](C)CC=O`, the Potency entry was “inactive”.
On the same count and under the same terms, for `CCC(=O)OCc1ccccc1` the value was “inactive”.
Regarding `CCC1COC(=O)O1` (configuration not stated), the Potency entry is “inactive”.
Regarding `C=C(C)C(=O)OCCCCCCOC(=O)C(=C)C`, the Potency entry is “inactive”.
Consider `O=[N+]([O-])c1ccccc1Nc1ccccc1`, for which the Potency entry was “inactive”.
Take `CCN1CCCC(OC(=O)C(c2ccccc2)c2ccccc2)C1` (configuration not stated): the Potency result was “inactive”.
On the same count and under the same terms, next, `O=C1CCCCCCCCCCCCCCCO1`: “inactive”; `O=C(O[C@@H](C(=O)O)[C@@H](OC(=O)c1ccccc1)C(=O)O)c1ccccc1`: “inactive”; `CN(C)CCCNCCCN(C)C`: “inactive”.
On the same count and under the same terms, for `CC(C)CC(C)(N)C#N` (configuration not stated) the value was “inactive”; for `Cc1cc(C)cc(O)c1`, “inactive”; for `O=c1[nH]c(=O)c2ccccc2o1`, “inactive”.
In the case of `COCCOCCOCCOCCO`, the Potency result is “inactive”.
Consider `CCCCCCCCCCCCCCC(=O)NC(CO)CCCCCCCCCCCCCC` (configuration not stated), for which the Potency entry was “inactive”.
As for `C[C@@H]1CCC[C@H](C)N1CCCC(O)(c1ccccc1)c1ccccn1` (some centres not stated), the Potency entry was “inactive”.
On to `CCCCCCCCCC(C)=O`, for which the Potency entry was “inactive”.
Still for that read-out and setting: next, `CCCCCCCCCC/C=C/C#N`: “inactive”; `CNC(=O)Nc1ccc(Cl)c(Cl)c1`: “inactive”.
Take `[Cl][Eu]([Cl])[Cl]`: the Potency result is “inactive”.
The same measure, in the same setting: next, `c1cnc2cc3c(cc2n1)C1CNCC3C1`: “inactive”.
On to `Nc1c(NC/C=C\COc2cc(CN3CCCCC3)ccn2)c(=O)c1=O`, for which the activation was -1.45% [at 13.5 µM].
As to `CCc1ccc(C=O)cc1`, the Potency entry was “inactive”.
Same read-out and setting: for `COC(=O)Cc1cccc2ccccc12` the value was “inactive”; for `CCCc1c2oc(C(=O)O)cc(=O)c2cc2c(=O)cc(C(=O)O)n(CC)c12`, “inactive”; for `O=C(O)Cc1ccc(CCNS(=O)(=O)c2ccc(Cl)cc2)cc1`, “inactive”.
On the same count and under the same terms, next, `Cc1cc(C)c(C(=O)O)c(C)c1`: “inactive”.

A further assay deals with 5-hydroxytryptamine receptor 2A (Homo sapiens) (UniProt P28223). As to the kind of experiment: 5-hydroxytryptamine receptor 2A (HTR2A) small molecule antagonists, cell-based qHTS assay (AID 1963586). Further: nearly all actives have a fitted effect of over 45% in size. Further: potency means the concentration at half of the fitted maximal effect. The conditions noted are these: HTR2A-CHO cells, DOI-induced calcium flux, fluorescence; series mostly up to 61.5 µM. The method in brief:
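Antagonist-mode intracellular calcium assay: DOI (4 nM) added after 5 min compound pre-incubation at room temperature to dye-loaded HTR2A-CHO cells. Fluorescence followed for 3 min, sampled every second.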
On to `COC(=O)c1c(Cl)c(Cl)c(C(=O)OC)c(Cl)c1Cl`, for which the Potency entry was “inactive”.
As to `c1ccc2cc3c4ccccc4c4ccccc4c3cc2c1`, the Potency result is “inactive”.
Take `Cn1cc(S(C)=O)c(=O)c2ccc(F)cc21` (configuration not stated): the Potency result is “inactive”.
Still for that read-out and setting: for `O=Cc1ccc(C(=O)O)cc1` the value was “inactive”.
On to `CCC(=O)OCc1ccccc1`, for which the Potency result was “inactive”.
For `CCCCCC(=O)O[C@]1(C(C)=O)CC[C@H]2[C@@H]3CCC4=CC(=O)CC[C@]4(C)[C@H]3CC[C@@]21C`, the Potency result was “inactive”.
Still for that read-out and setting: next, `BrC1CCC(Br)C(Br)CCC(Br)C(Br)CCC1Br` (configuration not stated): “inactive”; `CCC1COC(=O)O1` (configuration not stated): “inactive”; `O=[N+]([O-])c1ccccc1Nc1ccccc1`: “inactive”.
Still for that read-out and setting: next, `CCN1CCCC(OC(=O)C(c2ccccc2)c2ccccc2)C1` (configuration not stated): 163 nM (active); `CN(C)CCCNCCCN(C)C`: “inactive”; `CCC(=O)OC(C)c1ccccc1` (configuration not stated): “inactive”.
On the same count and under the same terms, next, `CC(C)CC(C)(N)C#N` (configuration not stated): “inactive”.
On to `C=C(C)[C@@H]1CCC2=CC(=O)C[C@@H](C)[C@]2(C)C1`, for which the Potency entry is “inactive”.
Consider `O=c1[nH]c(=O)c2ccccc2o1`, for which the Potency result is “inactive”.
The same measure, in the same setting: next, `COCCOCCOCCOCCO`: “inactive”; `CCCCCCCCCC(C)=O`: “inactive”; `CN(C)c1ccc(C(=N)c2ccc(N(C)C)cc2)cc1`: “inactive”.
On the same count and under the same terms, for `CCCCCCCCCC/C=C/C#N` the value was “inactive”; for `CNC(=O)Nc1ccc(Cl)c(Cl)c1`, “inactive”.
For `[Cl][Eu]([Cl])[Cl]`, the Potency entry is “inactive”.
On to `c1cnc2cc3c(cc2n1)C1CNCC3C1`, for which the Potency entry is “inactive”.
For the compound `Nc1c(NC/C=C\COc2cc(CN3CCCCC3)ccn2)c(=O)c1=O`, the activity, negative = inhibition was -23.4% [at 12.7 µM].
In the case of `FC(F)(F)C(Cl)(Cl)Cl`, the Potency entry is “inactive”.
For `CCc1ccc(C=O)cc1`, the Potency entry was “inactive”.
In the case of `COC(=O)Cc1cccc2ccccc12`, the Potency entry was “inactive”.
For the compound `CCCc1c2oc(C(=O)O)cc(=O)c2cc2c(=O)cc(C(=O)O)n(CC)c12`, the Potency entry was “inactive”.
On the same count and under the same terms, next, `O=C(O)Cc1ccc(CCNS(=O)(=O)c2ccc(Cl)cc2)cc1`: “inactive”.
For the compound `Cc1cc(C)c(C(=O)O)c(C)c1`, the Potency entry was “inactive”.
